The values that follow come from PubChem BioAssay (NCATS).

Structures are written as SMILES. Records with an inconclusive call do not appear. Activity calls are given as the source filed them. Unless noted, calls follow the shape of the dose curve; as a rule, active = well fitted curve in the direction sought with a large enough effect; inconclusive = small, poorly fitted or top-dose-only effect, or another doubt; inactive = no such curve, though single readings can be large; an effect the other way counts as inactive or inconclusive.

In test [1] the target is Luciferin 4-monooxygenase (Photinus pyralis) (UniProt P08659). The test can be described thus: Biochemical firefly luciferase enzyme assay for NPC (AID 624030).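 Also: purified P. pyralis luciferase at 10 nM with luciferin and ATP substrate; 0% = DMSO and -100% = full luciferase inhibition by PTC124 control; nearly all actives have a fitted effect of over 70% in size.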 In a few lines:
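Purified P. pyralis luciferase at 10 nM in 50 mM Tris Acetate (final), luminescence read within 5 minutes of enzyme addition to compounds. Activity normalised to PTC124 versus DMSO; concentration-response curves classed by r2, magnitude and activity.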

The target in test [2] is Glutathione peroxidase 1 (Homo sapiens) (UniProt P07203). The test can be described thus: Primary qHTS Assay for Inhibitors of Recombinant Selenoprotein Glutathione Peroxidase 1 (GPX1) (AID 1845191). Also: nearly all actives have a fitted effect of over 65% in size. As to activity, negative = inhibition: % is scaled to controls: 0 for no effect and ±100 for the full control effect. Summed up: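 GR-coupled assay: compounds preincubated 30 min at room temperature with GPX1, then reaction started with CHP; final 10 nM GPX1, 1 mM GSH, 0.5 mM CHP, 0.5 mM NADPH, 100 nM GR, 0.01% BSA, pH 7.5 Tris buffer. NADPH fluorescence (340/450 nm) read at 0 and 15 min.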
Chain of Glutathione peroxidase 1 (Homo sapiens) (P07203 whole entry, looked up): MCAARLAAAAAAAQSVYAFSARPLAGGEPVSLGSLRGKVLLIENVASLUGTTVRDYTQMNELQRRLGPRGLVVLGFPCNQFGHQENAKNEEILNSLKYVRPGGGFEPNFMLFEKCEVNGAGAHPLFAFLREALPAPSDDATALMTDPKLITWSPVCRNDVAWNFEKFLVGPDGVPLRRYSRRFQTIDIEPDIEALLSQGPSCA
For orientation: qHTS replaces the single test concentration by a dilution series.

Test [3] can be described thus: qHTS profiling for inhibitors of Plasmodium falciparum proliferation (AID 504749). Also: potency is read from the fitted curve at half-maximal effect.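 As to activity, negative = inhibition: 0% = DMSO vehicle and full inhibition = artemisinin control.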 As to all read-outs here: nearly all actives have a fitted effect of over 60% in size. To be noted: P. falciparum in erythrocytes, SYBR Green DNA, 72 h; for activity, negative = inhibition: at 28.7 µM (top of the series). In a few lines:
(§1)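 P. falciparum-infected erythrocytes (0.3% parasitemia, 2.5% hematocrit) incubated with compound 72 h at 37 C, 5% CO2. Parasite DNA detected by SYBR Green after lysis, overnight at room temperature; normalised to 0.29 uM artemisinin and DMSO.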

Another test deals with CP262. The description is as above. The note with it: P. falciparum in erythrocytes, SYBR Green DNA, 72 h; series mostly up to 28.7 µM. Summed up: as §1
A further test has as its system CP269. Described as above. To be noted: P. falciparum in erythrocytes, SYBR Green DNA, 72 h; series mostly up to 28.7 µM. Summed up: as §1
In a further test the test system is GB4. Described as above. To be noted: P. falciparum in erythrocytes, SYBR Green DNA, 72 h; series mostly up to 28.7 µM. Summed up: as §1
Test [4] has as its target Cytochrome P450 3A4 (Homo sapiens) (UniProt P08684). The test can be described thus: qHTS Assay for Inhibitors and Substrates of Cytochrome P450 3A4 (AID 884). Also: nearly all actives have a fitted effect of over 50% in size. Also: potency is read from the fitted curve at half-maximal effect. Summed up: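 20 nM human CYP3A4 with 25 uM Luciferin-PPXE (at KM) in 200 mM KPO4, preincubated 10 min with compound; NADPH regeneration started a 60 min RT reaction. Luciferin detected by luminescence, normalized to 57 uM ketoconazole as full inhibition.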

The target of test [5] is Phospholipid hydroperoxide glutathione peroxidase GPX4 (Homo sapiens) (UniProt P36969). The test can be described thus: Primary qHTS Assay for Inhibitors of Recombinant Selenoprotein Glutathione Peroxidase 4 (GPX4) (AID 1845192). Also: nearly all actives have a fitted effect of over 65% in size. Also: potency is read from the fitted curve at half-maximal effect. In a few lines: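 GR-coupled assay: recombinant GPX4 preincubated 30 min with compound at room temperature; final 200 nM GPX4, 1 mM GSH, 0.5 mM cumene hydroperoxide, 0.5 mM NADPH, 100 nM GR, 0.01% BSA, pH 7.5 Tris. NADPH fluorescence (340/450 nm) read at 0 and 15 min.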
Chain of Phospholipid hydroperoxide glutathione peroxidase GPX4 (Homo sapiens) (P36969 whole entry, looked up): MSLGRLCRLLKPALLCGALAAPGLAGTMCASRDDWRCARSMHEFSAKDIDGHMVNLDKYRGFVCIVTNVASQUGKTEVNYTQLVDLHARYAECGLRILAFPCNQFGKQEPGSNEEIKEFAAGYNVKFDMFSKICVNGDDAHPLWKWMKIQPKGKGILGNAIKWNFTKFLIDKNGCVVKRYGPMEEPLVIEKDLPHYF

The nature of test [6]: qHTS drug screen for cell cycle checkpoint inhibitors in PARPi-resistant BRCA-mutant ovarian cancer cell lines. (AID 1963452; calls by dose curve; also: potency is read from the fitted curve at half-maximal effect). The note with it: PEO1/OlaR viability, CellTiter-Glo luminescence, 96 h; for Z-AUC: stronger effect = lower value. In a few lines:
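PEO1, PEO4 and PEO1/OlaR ovarian cancer cells, 600 per well, exposed 96 h at 37C to a dilution series. Viability read by CellTiter-Glo luminescence, normalized to DMSO and empty wells; activity summarized as Z-AUC.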

The subject of another test is CP192. The experiment in a line: qHTS profiling for inhibitors of Plasmodium falciparum proliferation (AID 504749). Also: nearly all actives have a fitted effect of over 60% in size. Also: potency is read from the fitted curve at half-maximal effect.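 As to activity, negative = inhibition: 0% = DMSO vehicle and full inhibition = artemisinin control.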 The note with it: P. falciparum in erythrocytes, SYBR Green DNA, 72 h; series mostly up to 28.7 µM. In a few lines: as §1
For a further test, the system named is CP291. The description is as above. The note with it: P. falciparum in erythrocytes, SYBR Green DNA, 72 h; series mostly up to 28.7 µM. In a few lines: as §1
The test system of a further test is CP305. The description is as above. To be noted: P. falciparum in erythrocytes, SYBR Green DNA, 72 h; series mostly up to 28.7 µM. In a few lines: as §1
The test system of another test is CP329. Described as above. The note with it: P. falciparum in erythrocytes, SYBR Green DNA, 72 h; series mostly up to 28.7 µM. Summed up: as §1
For test [7], the target named is Peroxisome proliferator-activated receptor gamma (Homo sapiens) (UniProt P37231). The experiment in a line: qHTS assay for small molecule agonists of peroxisome proliferator-activated receptor gamma signaling (AID 588536; active = well fitted curve in the direction sought with a large enough effect in the signal ratio, with a control signal flat, not every such curve was filed as active; the % refers to the signal ratio;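 also: 0% = DMSO basal wells and 100% = rosiglitazone at 2 µM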). In a few lines:
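HEK293 UAS-bla reporter line, 1% charcoal/dextran FBS; titration, 16 h, 37 C; CCF4 loading 2 h RT; fluorescence 460/530 nm. Normalized to rosiglitazone 2 uM = 100%, DMSO = 0%.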

Test [8] can be described thus: qHTS assay for small molecule antagonists of retinoid X receptor alpha signaling (AID 588546; active = well fitted inhibition curve with a large enough effect in the signal ratio, with a control signal flat, not every such curve was filed as active; the % refers to the signal ratio;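 also: cells stimulated with 9-cis-retinoic acid as agonist; % is scaled to controls: 0 for no effect and ±100 for the full control effect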). To be noted: HEK293T RXRa-UAS-bla, beta-lactamase ratio, antagonist mode; measured here: W530 green channel, cytotoxicity proxy. In a few lines: (§2)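 Beta-lactamase reporter inhibition, read as CCF4 fluorescence ratio (ex 405, em 460/530 nm) after 2 h at RT. HEK293T UAS-bla cells, 2500/well, were stimulated with 9-cis-RA at 500 or 100 nM final alongside test compound for 18 h at 37 C.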

In test [9] the target is Retinoic acid receptor RXR-alpha (Homo sapiens) (UniProt P19793). The test is described as above. To be noted: HEK293T RXRa-UAS-bla, beta-lactamase ratio, antagonist mode. In a few lines:
as §2

A short description of test [10]: qHTS assay for environmental chemicals that activate the Aryl hydrocarbon Receptor (AhR) signaling pathway (AID 651777). Also: % of control where 0% means no effect; nearly all actives have a fitted effect of over 15% in size. The note with it: 1A2-DRE human hepatoma cells, luciferase, 24 h; activation: stronger effect = higher value. Summed up:
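1A2-DRE human hepatoma reporter line; 1,200 cells/well; cmpd or DMSO 24 h, 37 C/5% CO2; One-Glo 30 min RT; luciferase lum.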

A short description of test [11]: qHTS assay for small molecule agonists of the antioxidant response element (ARE) signaling pathway measured by Nrf2-dependant transcriptional activity (AID 720636; active = well fitted curve in the direction sought with a large enough effect in the repeat runs; an effect the other way counts as inactive or inconclusive;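 also: HepG2 cells with an ARE-driven luciferase reporter; % of control where 0% means no effect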). Summed up: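 Cells: ARE-luc HepG2 with Nrf2-responsive luciferase. Medium contained 1% dialyzed FBS. Compound exposure lasted 16 hr at 37 C and 5% CO2, followed by ONE-Glo luciferase detection.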
Test [12] in a line: qHTS assay for small molecule agonists of the antioxidant response element (ARE) signaling pathway measured by Nrf2-dependant transcriptional activity - cell viability counter screen (AID 720653; active = well fitted curve in the direction sought with a large enough effect in the repeat runs; an effect the other way counts as inactive or inconclusive; also: % is scaled to controls: 0 for no effect and ±100 for the full control effect). The note with it: ARE-bla HepG2 viability, CellTiter-Glo ATP luminescence, 16 h; max response: stronger effect = lower value. Summed up:
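ARE-bla HepG2 cells treated with compounds for 16 h at 37C; this counter screen measures viability as intracellular ATP by CellTiter-Glo luminescence after 30 min at room temperature.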

Test [13] in a line: qHTS assay for cell viability of the p53RE-bla HCT-116 cell line (AID 743292). Also: % is scaled to controls: 0 for no effect and ±100 for the full control effect; nearly all actives have a fitted effect of over 55% in size. Summed up: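 HCT-116 p53RE-bla cells seeded 4,000/well; 5 h at 37 C; compound (DMSO) added; 16 h at 37 C; CellTiter-Glo added, 30 min RT; luminescence read.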
[14] abbreviates: measured here: PEO1 parental Z-AUC.

Chain of Peroxisome proliferator-activated receptor gamma (Homo sapiens) (P37231 whole entry, looked up): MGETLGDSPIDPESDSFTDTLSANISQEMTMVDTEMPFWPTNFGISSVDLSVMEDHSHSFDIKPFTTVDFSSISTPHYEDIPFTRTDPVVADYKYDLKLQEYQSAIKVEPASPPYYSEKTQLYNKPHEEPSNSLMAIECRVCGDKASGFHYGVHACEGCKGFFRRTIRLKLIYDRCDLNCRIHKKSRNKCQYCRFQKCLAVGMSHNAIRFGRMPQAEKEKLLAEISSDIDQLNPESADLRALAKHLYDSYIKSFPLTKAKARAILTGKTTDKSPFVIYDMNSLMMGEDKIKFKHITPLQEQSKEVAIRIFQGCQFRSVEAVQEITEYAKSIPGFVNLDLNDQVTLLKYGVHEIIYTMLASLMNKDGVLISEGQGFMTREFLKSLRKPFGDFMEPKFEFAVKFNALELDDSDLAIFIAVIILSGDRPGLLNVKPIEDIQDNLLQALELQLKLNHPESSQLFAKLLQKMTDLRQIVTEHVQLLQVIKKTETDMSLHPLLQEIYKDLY
Chain of Cytochrome P450 3A4 (Homo sapiens) (P08684 whole entry, looked up): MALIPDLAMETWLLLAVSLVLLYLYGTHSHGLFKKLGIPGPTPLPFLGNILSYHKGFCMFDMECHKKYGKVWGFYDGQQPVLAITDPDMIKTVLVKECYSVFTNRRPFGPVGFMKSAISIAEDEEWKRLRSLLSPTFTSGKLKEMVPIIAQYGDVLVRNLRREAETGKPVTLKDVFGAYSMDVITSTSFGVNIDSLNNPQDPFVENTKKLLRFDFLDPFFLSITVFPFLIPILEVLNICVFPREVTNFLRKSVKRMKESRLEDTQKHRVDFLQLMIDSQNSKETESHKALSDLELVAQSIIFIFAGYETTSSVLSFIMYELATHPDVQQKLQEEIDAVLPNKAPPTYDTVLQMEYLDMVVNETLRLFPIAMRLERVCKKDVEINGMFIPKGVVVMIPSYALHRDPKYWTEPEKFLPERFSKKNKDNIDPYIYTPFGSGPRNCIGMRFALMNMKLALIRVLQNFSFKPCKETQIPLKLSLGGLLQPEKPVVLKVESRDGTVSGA
Chain of Retinoic acid receptor RXR-alpha (Homo sapiens) (P19793 whole entry, looked up): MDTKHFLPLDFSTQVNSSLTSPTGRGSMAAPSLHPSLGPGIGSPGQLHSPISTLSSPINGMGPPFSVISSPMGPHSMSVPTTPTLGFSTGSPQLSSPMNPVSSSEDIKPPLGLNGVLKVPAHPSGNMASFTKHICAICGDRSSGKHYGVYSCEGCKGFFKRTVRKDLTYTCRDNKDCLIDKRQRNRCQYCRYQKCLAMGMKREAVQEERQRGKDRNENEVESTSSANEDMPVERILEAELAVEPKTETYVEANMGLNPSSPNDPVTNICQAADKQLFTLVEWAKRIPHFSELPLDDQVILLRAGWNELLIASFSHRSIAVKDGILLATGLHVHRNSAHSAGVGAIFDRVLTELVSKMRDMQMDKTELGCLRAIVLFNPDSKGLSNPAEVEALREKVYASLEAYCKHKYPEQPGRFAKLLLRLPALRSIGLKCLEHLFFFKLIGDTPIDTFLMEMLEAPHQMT
Chain of Luciferin 4-monooxygenase (Photinus pyralis) (P08659 whole entry, looked up): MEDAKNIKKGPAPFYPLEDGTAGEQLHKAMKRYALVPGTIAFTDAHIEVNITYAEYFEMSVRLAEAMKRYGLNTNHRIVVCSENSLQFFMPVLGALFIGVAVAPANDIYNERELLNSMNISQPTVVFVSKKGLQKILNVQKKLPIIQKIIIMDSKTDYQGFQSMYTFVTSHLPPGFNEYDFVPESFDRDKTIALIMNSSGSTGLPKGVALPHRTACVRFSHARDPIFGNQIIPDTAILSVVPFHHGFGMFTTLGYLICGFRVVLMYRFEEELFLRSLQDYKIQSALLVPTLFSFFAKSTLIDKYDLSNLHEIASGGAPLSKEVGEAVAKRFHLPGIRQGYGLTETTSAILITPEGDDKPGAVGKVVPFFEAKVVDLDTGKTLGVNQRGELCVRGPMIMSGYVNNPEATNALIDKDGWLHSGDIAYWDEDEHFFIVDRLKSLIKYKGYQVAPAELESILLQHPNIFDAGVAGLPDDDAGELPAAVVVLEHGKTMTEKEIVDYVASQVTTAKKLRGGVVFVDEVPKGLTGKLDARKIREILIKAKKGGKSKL

With `CC(C)(CO)C(O)C(=O)NCCCC(=O)O` (configuration not stated), the Potency result (in test [1]; in [2]; in the test with CP262; in the test on GB4) was “inactive” in each case. The Potency is 14.1 nM (active) in test [3] (parasite line A) and 16900 nM (active) in the test with CP269.
Turning to `O=c1cc(-c2cccc(O)c2)oc2c(O)c(O)ccc12`, in [4], the Potency was 15800 nM (active). Besides, the Potency result in test [2] was “inactive”.
Consider `CCCCCCCCCCCCCCCC(=O)OCC(O)C1OC(=O)C(O)=C1O` (configuration not stated), for which the Potency result in [1] and in test [2] was “inactive” in each case. Also, the Potency in test [5] was 7080 nM (active).
In the case of `CC(C)NC(=O)C1CCC(n2c(NC(=O)c3ccc(F)cc3)nc3ccc(CN4CCC(C(C)(C)O)CC4)cc32)CC1` (configuration not stated), the Potency result in [2] and in [5] was “inactive” in each case. In test [6], the Potency was 8480 nM (active). For the same compound, the figures for the Z-AUC in test [6] (setting [14]) and in test [6] (measured here: PEO4 Z-AUC) were -1.17 and -1.3, respectively.
In the case of `CC1CCC(C(C)C)C(OC(=O)c2ccccc2O)C1` (configuration not stated), the Potency entry (in test [1]; in test [2]; in test [5]; in the test with CP192; with CP262; with CP269) was “inactive” in each case. For the same compound, the Potency result with CP291, with CP305, with CP329 and in the test with GB4 was “inactive” in each case. Moreover, the activity, negative = inhibition in [3] (parasite line A) was -1.98% (inactive); in test [3] (parasite line B), 8.37% (inactive).
As to `CC(C)CC(NC(=O)CNC(=O)C(Cc1ccc(O)cc1)NC(=O)C(CO)NC(=O)C(Cc1c[nH]c2ccccc12)NC(=O)C(Cc1cnc[nH]1)NC(=O)C1CCC(=O)N1)C(=O)NC(CCCN=C(N)N)C(=O)N1CCCC1C(=O)NCC(N)=O` (configuration not stated), the Potency result in test [1], in [2] and in test [5] was “inactive” each time.
`CC(C)(C)NC(=O)[C@@H]1C[C@@H]2CCCC[C@H]2CN1C[C@@H](O)[C@H](Cc1ccccc1)NC(=O)[C@H](CC(N)=O)NC(=O)c1ccc2ccccc2n1`: the Potency result in [5] was “inactive”.
With `CC(=O)O[C@@]12CO[C@@H]1C[C@H](O)[C@@]1(C)C(=O)[C@H](O)C3=C(C)[C@@H](OC(=O)C(O)[C@@H](NC(=O)OC(C)(C)C)c4ccccc4)C[C@@](O)([C@@H](OC(=O)c4ccccc4)[C@H]21)C3(C)C` (some centres not stated), the Potency entry in [1] and in [2] was “inactive” throughout. Further, the Potency is 31.6 nM (active) in [3] (parasite line A); 28.2 nM (active) in [3] (parasite line B); 26.9 nM (active) in the test on CP192; 33.8 nM (active) in the test on CP262; 42.6 nM (active) in the test with CP269; 37.9 nM (active) in the test on CP291. Also, the Potency in the test on CP305 is 42.6 nM (active); in the test on CP329, 33.8 nM (active); in the test on GB4 it was 30.1 nM (active).
For the compound `CC1(C)S[C@@H]2[C@H](NC(=O)COc3ccccc3)C(=O)N2[C@H]1C(=O)O`, in [7], the call was inactive. Besides, the max response in test [8] was -19.5%; in [9], 2.91% (inactive); in test [12], -8.85% (inactive). Also, the Potency entry (in [1]; in test [11]; in test [13]; in test [2]; with CP192; with CP262) was “inactive” each time. Moreover, the Potency result in the test on CP269, in the test with CP291, in the test with CP305, in the test with CP329 and in the test on GB4 was “inactive” throughout. In addition, the activation in test [10] is -1.58% (inactive). Besides, the activity, negative = inhibition is 4.88% (inactive) in test [3] (parasite line A) and 4.38% (inactive) in test [3] (parasite line B).
Consider `O=C1CCc2ccccc2O1`, for which the Potency entry in [4], in test [11], in [13] and in [2] was “inactive” throughout. In [7], the call was inactive. The max response in test [8] is -3.35%; in test [9] it was 0.0036% (inactive); in test [12] it was 2.06% (inactive). Further, the activation in [10] is 0.95% (inactive).
For the compound `COc1cc([C@@H]2c3cc4c(cc3[C@@H](O[C@@H]3O[C@@H]5CO[C@@H](C)O[C@H]5[C@H](O)[C@H]3O)[C@H]3COC(=O)[C@H]23)OCO4)cc(OC)c1OP(=O)(O)O`, the Potency entry in test [1] and in test [2] was “inactive” throughout.
As for `CN(C)CCCOc1ccc(-c2ccc3ncc4c(c3c2)n(C2CCOCC2)c(=O)n4C)cn1`, the Potency entry in [2] and in test [5] was “inactive” in each case. For the same compound, the Potency in test [6] is 3010 nM (active). Moreover, the Z-AUC in test [6] (setting [14]) was -1.35; in [6] (measured here: PEO4 Z-AUC) it was -1.31.
As to `c1ccc2scnc2c1`, the Potency entry in test [4], in test [11], in test [13], in [2] and in test [5] was “inactive” each time. For the same compound, the compound was classed as inactive in test [7]. Also, the max response in test [8] was -9.8%; in test [9] it was -2.82% (inactive); in [12] it was -3.11% (inactive). In addition, the activation in [10] was -0.642% (inactive).
